Screening results deposited in PubChem BioAssay by The Scripps Research Institute Molecular Screening Center.
hcDAF-12 act = activates DAF-12 receptor from parasite H. contortus; HEK293 hcDAF-12 lit1-tk-luc reporter, luminescence; 0% DMSO, 100% Δ7-dafachronic acid; activation, % at 6.8 µM; actives 1.4% (n = 370,000); AID 652067;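 active = activation above the mean of all tested compounds plus 3 SD, cut at about 5.5% in these data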;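 note: 100% = response to 3 µM Δ7-dafachronic acid high control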
hgDAF-12 ag = activates the H. glycines DAF-12 receptor ligand-binding domain; HEK293 GAL4-hgDAF12 UAS-luciferase reporter, agonist luminescence; normalized to butyrate control; activation, % at 6.8 µM; actives 1.8% (n = 370,000);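 active = activation above a cutoff set at the mean of all screened compounds plus 3 SD, cut at about 10% in these data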;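 note: 0% = DMSO wells and 100% = sodium butyrate wells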
DAX1 inh-1 = inhibits human nuclear receptor DAX1; P51843; HEK293 Gal4-DAX1 luciferase reporter, luminescence; inhibition, % at 6.75 µM; actives 0.99% (n = 340,000); AID 504766;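 active = inhibition above the mean over all tested compounds plus 3 SD, cut at about 4.2% in these data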;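 note: 0% = DAX1-transfected cells with DMSO and 100% = empty-vector control cells with DMSO; inhibition shows as a rise in luminescence from relieved DAX1 repression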
Target sequence (P51843 207-470 limits assumed): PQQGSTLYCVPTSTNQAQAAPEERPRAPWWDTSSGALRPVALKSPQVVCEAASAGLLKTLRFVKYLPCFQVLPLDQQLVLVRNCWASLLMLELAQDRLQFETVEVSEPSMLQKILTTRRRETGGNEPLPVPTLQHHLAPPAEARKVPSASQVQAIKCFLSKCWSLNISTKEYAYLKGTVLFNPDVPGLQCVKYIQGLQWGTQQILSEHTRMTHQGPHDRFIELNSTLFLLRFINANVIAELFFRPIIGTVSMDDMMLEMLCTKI
ssDAF12 agonist = activates DAF-12 receptor from parasite S. stercoralis; AID 652126; actives 1% (n = 370,000); HEK293 ssDAF-12/GRIP1 lit1-tk-luc reporter, luminescence; % of 3 µM dafachronic acid response; activation, % at 6.8 µM;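 active = activation above the mean over all tested compounds plus 3 SD, cut at about 0.9% in these data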;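 note: 0% = DMSO-only wells and 100% = 3 µM delta7-dafachronic acid wells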
DAX1 inh-2 = blocks DAX1 repression of SF-1 activated StAR promoter; HEK293T StAR-luciferase reporter, SF-1/DAX-1 repression relief; inhibition, % at 6.8 µM; actives 1.1% (n = 370,000); AID 652010;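 active = inhibition above the mean over all tested compounds plus 3 SD, cut at about 3.6% in these data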;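 note: 0% = DAX-1 cells with DMSO and 100% = cells lacking DAX-1 with DMSO; higher inhibition means more luminescence from relief of DAX-1 repression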
LXR ag = counter-screen for hcDAF-12 agonists: agonists of human LXR-beta | shares compounds with hcDAF-12 act | HEK293 Gal4-LXR tk-luc reporter, luminescence, 24 h; normalized: DMSO 0%, positive control 100% | activation, % at 6.8 µM | 3,400 tested, under 10 active;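 active = mean percent activation of the reporter above a cutoff set as the average over tested compounds plus their standard deviation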
hcDAF12 conf = confirmation of H. contortus DAF-12 agonists | HEK293 hcDAF-12 lit1-tk-luc reporter, luminescence; % of Δ7-dafachronic acid response | actives 61% (n = 3,400) | shares compounds with hcDAF-12 act | activation, % at 6.8 µM | AID 743032;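 active = mean activation across triplicate tests above the threshold derived from the earlier primary screen, cut at about 5.5% in these data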;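 note: 0% = DMSO only wells and 100% = 3 µM Δ7-dafachronic acid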
Starred values were filed as active, the others as inactive; . = no result given; ! = not confirmed by another sample. An excerpt weighted towards active compounds, which were near 4.1% of everything screened.

SMILES | hcDAF-12 act | hgDAF-12 ag | DAX1 inh-1 | ssDAF12 agonist | DAX1 inh-2 | LXR ag | hcDAF12 conf
Cc1ccc(-c2cc(=O)c3cc(C)ccc3[nH]2)cc1 | 7.0* | 8 | -2 | 1 | 1 | 1 | 7.0*
COc1ccc(C(=O)Nc2sc(C)c(C)c2CN2CC(C)OC(C)C2)cc1 (configuration not stated) | 8.9* | 11* | 3 | 0 | 3.9* | 0 | 4
CCCC(=O)N1N=C(c2ccccc2)CC1c1cn(C)c2ccccc12 (configuration not stated) | 8.1* | 0 | 0 | -1 | 0 | 0 | 2
Oc1ccccc1OCc1nc2ccccc2s1 | 7.1* | 11* | 2 | 1.4* | 3 | 1 | 6.2*
COc1ccc(CCNc2nc3ccccc3n3nnnc23)cc1OC | 7.7* | 7 | 4 | 0 | -1 | 0 | 2
Nc1cc2c(cc1Cl)-c1ccccc1C2 | 7.5* | 12* | 4 | 0 | 0 | 0 | 4
Cc1cc(Nc2ccc(C)c(Cl)c2)nc(N2CCOCC2)n1 | -2 | -1 | . | -1 | 0 | . | .
Fc1cc(F)c2nc(N3CCCC3)sc2c1 | 0 | 3 | 1 | -1 | 2 | . | .
COc1ccc(C(=O)CSc2nnc(-c3ccccn3)n2-c2ccccc2)cc1 | -2 | 0 | . | -2 | -1 | . | .
C/C(=N\NC(=O)c1ccco1)c1cc2ccccc2o1 | 3 | 8 | 2 | 0 | 1 | . | .
O=C(OCc1ccc(CSc2nnc(-c3cccc4ccccc34)o2)cc1)c1ccc(F)cc1 | 0 | 0 | . | -2 | . | . | .
O=[N+]([O-])c1ccc(-c2ccc(S(=O)(=O)N3CCOCC3)cc2)cc1 | 6.6* | 2 | 4.5* | -1 | 0 | 0 | 1
Cc1cc(C)nc(Nc2n[nH]c(-c3ccc(C(C)(C)C)cc3)n2)n1 | -1 | 0 | -1 | -1 | -1 | . | .
Cc1ccc2[nH]cc(CCNC(=O)CN3C(=O)c4ccccc4C3=O)c2c1 | -1 | -2 | -1 | -2 | 1 | . | .
C[C@H]1CCCN1c1cccc2c1S(=O)(=O)N1CC[C@H](C1)O2 | -1 | -1 | . | 1 | -2 | . | .
CCOC(=O)c1sc(NC(=O)c2cc(-c3cccc(O)c3)on2)c(C(=O)OCC)c1C | 0 | -4 | 0 | -2 | 1 | . | .
Cc1ccc(Cc2nc(-c3cccnc3)no2)cc1 | -2 | 3 | 1 | 0 | -1 | . | .
Cc1cc(C)c(S(=O)(=O)n2c([N+](=O)[O-])cnc2C)c(C)c1 | 3 | 0 | 1 | -2 | 0 | . | .
O=C(CC(SCCO)c1ccc([N+](=O)[O-])cc1)c1ccco1 (configuration not stated) | 7.1* | 0 | 0 | -2 | -1 | 0 | 1
O=C(C(c1ccccc1)c1ccccc1)N(Cc1ccco1)C1CCS(=O)(=O)C1 (configuration not stated) | -2 | -4 | 1 | -1 | 0 | . | .
Cc1cc(/C=C2\Cc3ccccc3C2=O)c(C)n1-c1ccccc1 | 9.0* | 8 | -1 | 1 | 1 | 0 | -1
CC(=O)Nc1ccc(Nc2nc(-c3sc(NC(C)=O)nc3C)cs2)cc1 | -3 | 2 | 3 | -1 | -1 | . | .
CSc1ccccc1OCc1cc(C(=O)NC2CCOC2)no1 (configuration not stated) | 1 | 2 | 0 | -1 | 0 | . | .
Cc1ccc(/C=N/Nc2cccc3cccnc23)c(O)c1 | 7.5* | 7 | 0 | 1 | 2 | 2 | 17*
CC(C)CN1CCN(Cc2cc3ccccc3[nH]2)CC1CCO (configuration not stated) | 4 | 0 | 2 | 0 | 0 | . | .
SMILES | hcDAF-12 act | hgDAF-12 ag | DAX1 inh-1 | ssDAF12 agonist | DAX1 inh-2 | LXR ag | hcDAF12 conf
Cc1ccccc1-c1nnc(-c2cccs2)o1 | 7.7* | 9 | 4 | 1.3* | 1 | 1 | 8.6*
Nc1nn2cc(-c3ccc(Br)cc3)nc2c2ccccc12 | 11* | 10 | 2 | 1.6* | 3 | 1 | 14*
CCCn1nnc(NC(=O)c2sc3ccccc3c2Cl)n1 | 1 | 5 | 1 | -1 | 2 | . | .
Cc1nc2ccc(NC(=O)Cc3cccc(F)c3)cc2s1 | 0 | 0 | 0 | -1 | 1 | . | .
NC(=O)C1=CN([C@@H]2O[C@H](COP(=O)(O)OP(=O)(O)OC[C@H]3O[C@@H](n4cnc5c(N)ncnc54)[C@H](O)[C@@H]3O)[C@@H](O)[C@H]2O)C=CC1 | 0 | -1 | . | -1 | 0 | . | .
O=C(/C=C/c1cnc2ccccc2n1)NC12CC3CC(CC(C3)C1)C2 | 11* | 7 | 1 | 0 | 3 | 2 | 10*
Cc1cccc(Nc2nnc(SC/C(O)=C(\C#N)c3nc4ccccc4[nH]3)s2)c1 | 7.2* | 0 | 0 | 1.5* | 1 | 0 | 7.0*
Cc1cccc(-n2ncc3c(NCCCO)ncnc32)c1 | 6.6* | 12* | 1 | 0 | 4 | 1 | 3
O=C(NCc1cccnc1)c1ccc(NC(=O)c2ccco2)cc1 | 0 | 1 | 1 | -1 | 0 | . | .
CCN1CCN(c2nc3c(C)cccn3c(=O)c2/C=C(\C#N)S(=O)(=O)c2ccccc2)CC1 | 0 | 3 | 0 | -1 | 0 | . | .
O=C(Nc1cc(-c2nc3ccccc3s2)ccc1Cl)c1ccc2c(c1)OCO2 | 9.9* | 11* | 3 | 1.6* | 2 | 0 | 6.3*
CCN(CC)S(=O)(=O)c1ccc(NC(=O)c2cccs2)cc1 | -1 | 2 | 1 | -1 | -1 | . | .
COc1ccc(S(=O)(=O)Cc2ccccc2)cc1N | 0 | 2 | 0 | -1 | 0 | . | .
O=C(N/N=C/c1c[nH]c2ccccc12)C1CC1c1ccccc1 (configuration not stated) | 9.2* | -2 | -1 | -1 | -2 | 0 | 1
CCn1ncc(Br)c1C(=O)Nc1ccc(C(C)C)cc1 | 7.8* | 10 | 1 | -1 | 0 | 0 | 3
CCn1cc(Br)c(C(=O)NN)n1 | 6.7* | 8 | 2 | 0 | 3 | 0 | 2
c1ccc(C2=NN(c3ccccc3)CC2)cc1 | 6.7* | 11* | 4.3* | 1 | 2 | 0 | 4
C(=N\Nc1ccccc1)/c1nc2ccccc2s1 | 18* | 24* | 4.8* | 3.8* | 3 | 3 | 23*
